HTT ATP protect – protects HTT-Q103 PC12 cells, measured by ATP | Potency, µM (series often up to 56.4 µM), most hits filed as activators | AID 1471 | actives 0.14% (n = 230,000) | PC12 HTT-Q103 induced, cytoprotection, ATP luminescence, 40 h; note: nearly all actives have a fitted effect of over 45% in size
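Cells were plated at 1500 per well in phenol red-free DMEM with 5% equine and 5% calf serum. Tebufenozide (100 nM final) and compounds were added, then ATPlite reagent, and luminescence was read.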
NPSR antag – neuropeptide S receptor (human) antagonism, cAMP; Q6W5P4; CHO-NPSR cells, cAMP TR-FRET, antagonist mode; Potency, µM (doses to about 38.3 µM), actives largely listed as inhibitors; actives 1% (n = 220,000); note: nearly all actives have a fitted effect of over 50% in size
Target sequence (Q6W5P4 whole entry, looked up): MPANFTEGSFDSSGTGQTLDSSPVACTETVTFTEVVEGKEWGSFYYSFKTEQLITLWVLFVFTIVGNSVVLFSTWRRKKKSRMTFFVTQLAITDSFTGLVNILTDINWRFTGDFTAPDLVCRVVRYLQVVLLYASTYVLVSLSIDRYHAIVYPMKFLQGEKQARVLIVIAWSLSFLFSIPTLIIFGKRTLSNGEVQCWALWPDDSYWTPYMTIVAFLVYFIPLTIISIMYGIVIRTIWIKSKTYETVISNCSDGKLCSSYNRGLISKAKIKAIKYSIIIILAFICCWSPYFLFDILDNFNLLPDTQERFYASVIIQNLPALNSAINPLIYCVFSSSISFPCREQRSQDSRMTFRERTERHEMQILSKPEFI
LMNA splice mod – modulators of lamin A splicing. HeLa LMNA splicing GFP/RFP minigene ratio, 48 h. Potency, µM (top dose mostly 46.1 µM), hits mostly inhibitors. actives 0.01% (n = 200,000); active = well fitted inhibition curve with a large enough effect in the signal ratio, with a control signal flat, not every such curve was filed as active; inconclusive = small, poorly fitted or top-dose-only effect, or effect the other way, or a change in a side signal; the % refers to the signal ratio
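S3 HeLa cells stably expressing lamin A-EGFP splicing minigene plus DsRed2, 600 cells/well, 48 h compound exposure at 37C. Laser-scanning cytometry; analysed as GFP (500-530 nm)/RFP (575-640 nm) total intensity ratio; 0.5% DMSO vehicle.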
HttQ103 aggreg – mutant huntingtin aggregation inhibition. actives 1.1% (n = 220,000). PC12 HttQ103-GFP aggregates, Acumen cytometry, 40 h. Potency, µM (highest dose often 46.1 µM), most hits filed as inhibitors. AID 1688; note: nearly all actives have a fitted effect of over 60% in size
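PC12/HTTQ103-GFP, ecdysone-inducible; teb 100 nM; cpd qHTS titration; GFP aggregates read on laser cytometer, Ex 488/Em 500-530 nm.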
Epigenetic reg – derepresses silenced GFP reporter in murine cells; Potency, µM (titrated, usually from 53.9 µM), usual class: activators; murine LDR cells, GFP reporter derepression, 30 h; actives 0.2% (n = 280,000); note: nearly all actives have a fitted effect of over 60% in size
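Murine LDR cells bearing a silenced CMV-driven GFP reporter were exposed to compound for 30 h at 37 C. After PBS washes, GFP-positive cells (20-120 um objects) counted by laser-scanning microplate cytometry.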
Numbers stand for hits; 0 = inactive; ? = inconclusive; - = not tested or not shown; ! = not active in a repeat; [ ] = dose if it differs, or a comment. Hits are enriched below; roughly 1.5% of the tested compounds scored in any of these assays. Unless noted, calls come from the whole dose curve; as a rule, active = well fitted curve in the direction sought with a large enough effect; inconclusive = small, poorly fitted or top-dose-only effect, or another doubt; inactive = no such curve, though single readings can be large; an effect the other way counts as inactive or inconclusive.

SMILES | HTT ATP protect | NPSR antag | LMNA splice mod | HttQ103 aggreg | Epigenetic reg
Cc1ccc(/C=C2/NC(=O)N(Cc3ccccc3F)C2=O)s1 | 0 | 0 | - | 0 | 3.55µM
O=C(Nc1ccccc1)Nc1ccc(S(=O)(=O)N2CCCCC2)cc1 | 0[10 µM] | 0 | ? | 13µM | 0
CCOCCn1c(N2CCN(c3ccccc3)CC2)nc2c1c(=O)n(C)c(=O)n2C | 0 | 0 | 0 | 0 | 0
O=C(CSc1c2c(nc3cc(Cl)ccc13)CCCC2)NCc1ccccc1Cl | - | - | - | - | 0
CCCc1nn2c(=O)cc(COC(=O)c3ccc(NC(=O)C4CCCCC4)cc3)nc2s1 | - | - | 0 | - | 0
COc1ccc(Nc2c([N+](=O)[O-])ccc3c2=NC2(CCCCC2)N=3)cc1 | 0 | 10µM | 0 | 0 | 0
COC(=O)c1cc2oc3ccccc3c2n1Cc1ccccc1Cl | - | - | - | - | 0
N#C/C(=C\c1ccncc1)c1nc2ccccc2[nH]1 | 0 | 0 | 0[9.22 µM] | 0 | 0
CCOc1ccc(OCCSc2nc3ccccc3[nH]2)cc1 | 0[10 µM] | 0 | ? | ? | 0
CCOC(=O)c1cc(N)cc([N+](=O)[O-])c1 | - | 0 | 0 | 0 | 0
CS(=O)(=O)Nc1ccccc1C(=O)Nc1cccc(Cl)c1 | 0[10 µM] | 0 | ? | 11.2µM | 0
Cc1cccc(C)c1NC(=O)C(=O)NCC(c1ccc2c(c1)OCO2)N1CCN(C)CC1 (configuration not stated) | - | - | 0 | - | 0
CC1(C)COC(c2ccc(F)c([N+](=O)[O-])c2)=N1 | 0[10 µM] | 0 | ? | 35µM | ?
CCOC(=O)c1c(C)[nH]c(CCC(=O)NCc2ccc(N(C)C)cc2)c1C | - | - | 0 | - | 0
CCc1ccc(CNC(=O)c2cnc3sc(N4CCCCCC4)nn3c2=O)cc1 | - | - | 0 | - | 0
Cc1ccccc1OCCSCc1nc2ccccc2[nH]1 | 0[10 µM] | 0 | ? | 3.5µM | 0
CCOC(=O)CCN1C(=O)[C@H]2[C@@H]3[C@H](O)[C@H](O)CC(=O)[C@H]3CC[C@H]2C1=O | 0[10 µM] | - | - | - | 0[10.1 µM]
CC(C)c1noc2ncc(C(=O)c3cc(Cl)cc(Cl)c3O)cc12 | 0 | 0 | ? | 11µM | 0
N#CC1=C(c2ccccc2)/C(=C/c2ccccc2)OC1=O | 0 | 2.51µM | ? | ? | 0
COc1ccccc1NS(=O)(=O)c1cc(NC(=O)c2ccc(Cl)nc2)ccc1Cl | 0[10 µM] | 0 | ? | 25µM | 0
N#Cc1c2ccc(O)cc2n2ccccc12 | 0 | 0 | ? | 10µM | 0
O=C(/C=C/c1ccccc1)OCc1ccccc1 | 0 | - | ? | 0 | -
CN(C)c1ccc(/C=C/c2ccc3c4ccccc4ccc3[n+]2-c2ccccc2)cc1 | 0[10 µM] | 10µM | ? | 3.98µM | 0
Cc1[nH]c2ccccc2c1CCN(Cc1cccnc1)C(=S)Nc1ccc(F)cc1 | 0 | 7.9µM | ? | 0 | 0
c1ccc(CN2CCN(c3nc(NCc4ccco4)c4ccccc4n3)CC2)cc1 | 0 | 10µM | ? | ? | 0
SMILES | HTT ATP protect | NPSR antag | LMNA splice mod | HttQ103 aggreg | Epigenetic reg
COc1cccc(/C=N/NC(=O)c2cc3c(OC)cccc3[nH]2)c1O | 0[10 µM] | 0 | ? | 2.2µM | 0
O=C(Nc1ccc(Cl)cc1)N1CCC(c2nc(-c3ccccc3Cl)no2)CC1 | 0 | ? | ? | 11.2µM | 0
COc1ccc(C(=O)NCC(c2ccc3c(c2)OCO3)N2CCN(C)CC2)cc1OC (configuration not stated) | - | - | 0 | - | 0
CCCCCn1c(=O)[nH]c2cc(C(=O)NCc3ccc4c(c3)OCO4)ccc2c1=O | 0 | 0 | 0 | ? | 0
COc1cccc(/C=N\NC(=O)C2C(=O)NCC2c2ccccc2)c1O (configuration not stated) | 0 | 0 | 0 | 11µM | 0
O=[N+]([O-])c1ccc(N/N=C/c2sc(N3CCOCC3)nc2-c2ccccc2)c(S(=O)(=O)Nc2ccc(Cl)cc2)c1 | 0 | 0 | ? | 3.5µM | ?
Cc1cccc(OCCSCc2nc3ccccc3[nH]2)c1 | 0 | 0 | 0 | 0 | 0
Cc1cc(C(=O)CC#N)c(C)n1-c1ccc(OC(F)F)cc1 | 0[10 µM] | 0 | ? | 8.9µM | 0
Cc1cc(/C=C/c2ccc3cc(N(C)C)ccc3[n+]2C)c(C)n1-c1ccccc1 | - | - | - | - | 22.4µM
O=C1c2cccc3c(N4CCCCC4)ccc(c23)C(=O)N1c1cccc(O)c1 | 0 | 0 | - | ? | 11µM
Cc1ccccc1NC(=S)N/N=C/C(C)c1ccccc1 (configuration not stated) | 4.47µM | 0 | 0 | 0 | 0
CNC(=O)c1nnsc1S(=O)(=O)c1ccc(Cl)cc1 | 0 | ? | ? | 3.2µM | 0
c1ccc2c(c1)oc1c(NCc3ccc4c(c3)OCO4)ncnc12 | 0[10 µM] | 0 | ? | 11.2µM | 0
CCn1c(SCc2ccccc2C)nc(=O)c2c(C(=O)OC)cc(C3CC3)nc21 | - | - | ? | - | 0
COc1ccc(Cl)cc1S(=O)(=O)Nc1ccc2[nH]c(=O)[nH]c2c1 | - | - | - | - | 0
Clc1ccc2c(c1)C(N1CCNCC1)=Nc1ccccc1O2 | 0.35µM! | ? | ? | 0 | 0
COc1ccccc1N1CCN(Cc2cc(Br)c(O)c3ncccc23)CC1 | 0 | 0 | ? | 10µM | ?
O=C(Nc1cccc2ccccc12)N1CC=C(c2ccccc2)CC1 | 0[10 µM] | 0 | 0 | 0 | 0
COc1ccc(-c2cc(C(=O)N/N=C/c3ccc(OC)c(OC)c3)[nH]n2)cc1 | - | - | - | - | 0
Cc1ccc(CNC(=O)c2ccc(CSCc3ccccc3C)o2)cc1 | - | - | 0 | - | 0
COC(=O)CN(C)C(=O)CC1C(=O)NCCN1CC(C)(C)C (configuration not stated) | 1.12µM | 0 | 0 | ? | 0
O=c1cc(N2CCCCC2)c(-c2ccccc2)nn1Cc1c(Cl)cccc1Cl | 0 | 10µM | ? | ? | 0
O=C(N/N=C/c1ccc(F)cc1)c1c(O)c2ccccc2[nH]c1=O | 0[10 µM] | 0 | 0 | 3.5µM | 0
CCOC(=O)OCC1C=C[C@H](c2cc(-c3ccccc3)ccc2O)C(c2ccc(C(C)=O)cc2)O1 (some centres not stated) | ? | - | - | - | 0[10.1 µM]
OCCN1CCN(c2nc(NCc3ccco3)c3ccccc3n2)CC1 | 0[10 µM] | 0 | 0 | 0 | 0
SMILES | HTT ATP protect | NPSR antag | LMNA splice mod | HttQ103 aggreg | Epigenetic reg
Cc1ccc2c(c1)C(=O)N(CCCCO)C2=O | 0[10 µM] | 0 | 0 | 0 | 0
CC1CCc2nc(N)c(C#N)c(-c3cccnc3)c2C1 (configuration not stated) | 0[10 µM] | 0 | 0 | 2µM | 0
Cc1ccc(NC(=O)Nc2nnc(N3CCCCC3)s2)c(C)c1 | - | - | - | - | 0
CN1/C(=C/C(=O)c2nc(S(C)(=O)=O)ncc2Cl)C(C)(C)c2ccccc21 | 0[10 µM] | 5µM | ? | 0[9.22 µM] | 0
O=C(OCCN1C(=O)c2cccc3c(N4CCOCC4)ccc(c23)C1=O)c1cccc(Cl)c1 | 0[10 µM] | 0 | ? | ? | 20µM
Nc1nc(C(=O)N2CCOCC2)nn1S(=O)(=O)c1ccc(Cl)cc1 | 0 | 0 | 0 | 0 | 0
O=C(Cn1c(=O)oc2cc(S(=O)(=O)NCc3ccccc3)ccc21)N(CCO)Cc1ccccc1 | - | - | ? | - | 0
CC(C)(C)CC(=O)Nc1nnc(C(F)(F)F)s1 | 0[10 µM] | 0 | 0 | 0 | 0

Assay outcomes: PubChem BioAssay, National Center for Advancing Translational Sciences (NCATS)
